Results: PubChem BioAssay (NCATS)
Records with an inconclusive call do not appear. Activity calls are given as the source filed them. Calls come from the whole dose curve.

Target: Nucleoprotein (Lymphocytic choriomeningitis virus (strain Armstrong)) (UniProt P09992)
Assay: qHTS for Inhibitors of the Functional Ribonucleoprotein Complex (vRNP) of Lymphocytic Choriomeningitis Arenaviruses (LCMV): LCMV Primary Screen - GLuc reporter signal (AID 1347086); note: nearly all actives have a fitted effect of over 70% in size
Details: LCMV minigenome vRNP cell assay, Gaussia luciferase reporter; series mostly up to 57.5 µM; activity change, negative = inhibition: at the top concentration
% is set by controls: 0 for no effect and ±100 for the full control effect.

Sequence of Nucleoprotein (Lymphocytic choriomeningitis virus (strain Armstrong)) (P09992 whole entry, looked up): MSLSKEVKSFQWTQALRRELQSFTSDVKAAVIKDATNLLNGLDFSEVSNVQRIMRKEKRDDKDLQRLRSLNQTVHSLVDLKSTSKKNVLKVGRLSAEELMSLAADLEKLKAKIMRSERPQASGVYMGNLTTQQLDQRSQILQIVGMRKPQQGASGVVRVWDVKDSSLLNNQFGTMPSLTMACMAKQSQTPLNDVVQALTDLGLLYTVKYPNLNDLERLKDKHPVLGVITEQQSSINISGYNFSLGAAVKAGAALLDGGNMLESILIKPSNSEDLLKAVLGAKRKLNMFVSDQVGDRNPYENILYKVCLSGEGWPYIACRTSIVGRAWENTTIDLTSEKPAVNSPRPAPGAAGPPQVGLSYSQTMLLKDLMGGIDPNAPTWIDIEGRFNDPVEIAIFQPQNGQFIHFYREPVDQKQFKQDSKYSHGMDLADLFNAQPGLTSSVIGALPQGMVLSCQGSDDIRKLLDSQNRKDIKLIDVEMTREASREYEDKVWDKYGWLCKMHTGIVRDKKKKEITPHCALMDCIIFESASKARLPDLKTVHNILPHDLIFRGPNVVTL

| SMILES | activity change, negative = inhibition | Potency |
| --- | --- | --- |
| O=C(CCCN1CCC(O)(c2ccc(Br)cc2)CC1)c1ccc(F)cc1 | 0.0631% (inactive) |  |
| CCCCN(CCCC)C(C(N)=O)c1ccc(OC)cc1 (centres undefined) | 8.46% (inactive) |  |
| O=C(Nc1ccc(S(=O)(=O)N2CCOCC2)cc1)c1cc(Cl)ccc1NS(=O)(=O)c1ccc(Cl)s1 | -2.59% (inactive) |  |
| CO[C@@H]1[C@@H](O[C@@H]2O[C@H](C)[C@@H](O[C@H]3C[C@@](C)(O)[C@@H](O)[C@H](C)O3)[C@H](N(C)C)[C@H]2O)[C@@H](CC=O)C[C@@H](C)[C@@H](O[C@@H]2CC[C@H](N(C)C)[C@@H](C)O2)/C=C/C=C/C[C@@H](C)OC(=O)C[C@H]1OC(C)=O | -37.3% (inactive) |  |
| CO[C@]1(NC(=O)CSC(F)F)C(=O)N2C(C(=O)O)=C(CSc3nnnn3CCO)CO[C@H]21 | 7.3% (inactive) |  |
| CCCCCN(CCCCC)C(=O)C(CCC(=O)O)NC(=O)c1ccc(Cl)c(Cl)c1 (centres undefined) |  | inactive |
| CN(C(=O)c1c(O)c2ccccc2n(C)c1=O)c1ccccc1 | 0.553% (inactive) |  |
| Oc1c(I)cc(Cl)c2cccnc12 | 17% (inactive) |  |
| O=C(O)CCC(=O)Nc1ccc(S(=O)(=O)Nc2nccs2)cc1 | 13.6% (inactive) |  |
| CCCCCCCCCCCCCCC[C@H](O)[C@@H](N)CO | 19.2% (inactive) |  |
| Oc1ccc(Cl)cc1Sc1cc(Cl)ccc1O | -33.2% (inactive) |  |
| NNc1nnc(NN)c2ccccc12 | -20.6% (inactive) |  |
| COc1cc2c(cc1OC)C(C(C(=O)N(CCc1ccc(OC)c(OC)c1OC)CCc1ccc(OC)c(OC)c1OC)c1ccccc1)=NCC2 (centres undefined) | 9.97% (inactive) |  |
| CCCCC1(COC(=O)CCC(=O)O)C(=O)N(c2ccccc2)N(c2ccccc2)C1=O | 30.6% (inactive) |  |
| CCOC(=O)C(=O)CCc1ccccc1 | 7.41% (inactive) |  |
| O=C1CC2(CCCC2)CC(=O)N1CCNCC1COc2ccccc2O1 (centres undefined) | 26.5% (inactive) |  |
| CCN1C(=O)c2ccccc2C1Nc1ccc(OCCN2CCCCC2)cc1 (centres undefined) | -5.43% (inactive) |  |
| C[N+](C)(C)CCCCCCCCCC[N+](C)(C)C |  | inactive |
| O=C1c2ccccc2S(=O)(=O)N1CCCCN1CCN(c2ncccn2)CC1 | 10.3% (inactive) |  |
| N=C(N)c1ccc2cc(OC(=O)c3ccc(N=C(N)N)cc3)ccc2c1 |  | inactive |

| SMILES | activity change, negative = inhibition | Potency |
| --- | --- | --- |
| CCC1NC(=O)c2cc(S(N)(=O)=O)c(Cl)cc2N1 (centres undefined) | -7.11% (inactive) |  |
| CN(CCCN1c2ccccc2CCc2ccccc21)CC(=O)c1ccc(Cl)cc1 | 2.86% (inactive) |  |
| CCCCCCCCNC(C)C(O)c1ccc(SC(C)C)cc1 (centres undefined) | -0.439% (inactive) |  |
| CC(=O)Oc1c(C)c(C)c2c(c1C)CC[C@@](C)(CCC[C@H](C)CCC[C@H](C)CCCC(C)C)O2 | 8.3% (inactive) |  |
| Cc1c(N)c(=O)n(-c2ccccc2)n1C | 25.7% (inactive) |  |
| C[C@@H]1CCN(C(=O)[C@H](CCCN=C(N)N)NS(=O)(=O)c2cccc3c2NC[C@H](C)C3)[C@@H](C(=O)O)C1 | 6.59% (inactive) |  |
| CCCCN1CCCC[C@H]1C(=O)Nc1c(C)cccc1C | 1.03% (inactive) |  |
| CCN(CC)CCOCCOC(=O)C1(c2ccccc2)CCCC1 |  | inactive |
| C[C@]12CC[C@@H]3c4ccc(O)cc4CC[C@H]3[C@@H]1C[C@@H](O)[C@@H]2O | -13% (inactive) |  |
| OC(CN1CCC(Cc2ccc(F)cc2)CC1)c1ccc(Cl)cc1 (centres undefined) |  | inactive |
| Clc1ccc(Cn2c(CN3CCCC3)nc3ccccc32)cc1 | 6.32% (inactive) |  |
| c1ccc(CN(CC2=NCCN2)c2ccccc2)cc1 | 16.8% (inactive) |  |
| CC(C(O)c1ccc(O)cc1)N1CCC(Cc2ccccc2)CC1 (centres undefined) | 1.09% (inactive) |  |
| Nc1ccc(S(=O)(=O)Nc2cnc3ccccc3n2)cc1 | 6.91% (inactive) |  |
| OC(CCCN1CCCCC1)(c1ccccc1)c1ccccc1 | -14.8% (inactive) |  |
| C[N+]12CCC(CC1)C(OC(=O)C(O)(c1ccccc1)c1ccccc1)C2 (centres undefined) | -2.71% (inactive) |  |
| CC(=O)c1ccc2c(c1)N(CCCN1CCC(CCO)CC1)c1ccccc1S2 | -15.1% (inactive) |  |
| O=C(/C=C/c1ccccc1)NCCO | 32.3% (inactive) |  |
| CN(C)C(=O)Oc1cccc([N+](C)(C)C)c1 |  | inactive |
